# Test results taken from PubChem BioAssay.
# Active and inactive are the calls of the source.
# How the values were obtained:
# [1] = optical density shifts of acrAB sulA E. coli – strain DRC41, OD650, 48 h, E. coli filamentation inducer project, primary screen (AID 1152); settings: higher = more signal, called active from +8 up or from −8 down;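 note: E. coli MC1000 strain DRC41 lacking acrAB efflux pump and sulA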
# [2] = probe aLefty1 binding on compound microarray – biochemical, small-molecule microarray, 635/667 nm fluorescence, primary screen (AID 1153); settings: higher = more signal;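 note: score merges spot fluorescence with signal-to-noise ratio from the scanned slide images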
# [3] = plasmodial surface anion channel blockers, osmotic lysis – cell-based, P. falciparum Indochina, OD700, 1 h, primary screen (AID 1154); settings: P. falciparum Indochina infected RBC osmotic lysis, higher = more signal, called active from +8 up or from −8 down
# [4] = plasmodial surface anion channel blockers, osmotic lysis – cell-based, P. falciparum Indochina, OD700, 2 h, primary screen (AID 1155);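 note: lysis reports solute entry through the parasite surface anion channel PSAC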; settings: P. falciparum Indochina infected erythrocytes, higher = more signal, called active from +8 up or from −8 down
# [5] = changes in parasitized red cell lysis, either direction – P. falciparum Indochina, OD700, 3 h, PSAC antagonist project, primary screen (AID 1156); settings: P. falciparum-infected erythrocytes, osmotic lysis, higher = more signal, called active from +8 up or from −8 down
# [6] = plasmodial surface anion channel blockers, osmotic lysis – cell-based, P. falciparum Indochina, OD700, 18 h, primary screen (AID 1157); settings: P. falciparum Indochina infected erythrocytes, osmotic lysis OD700, 18 h; higher = more signal, called active from +8 up or from −8 down
# [7] = S6 kinase pathway phospho-S6 level changes – cell-based, A549, cytoblot, luminescence, serum-stimulated, primary screen (AID 1158); settings: 5 h, higher = more signal;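 note: serum-stimulated A549 lung adenocarcinoma cells; signal is phosphorylated S6 detected by cytoblot immunostaining with HRP secondary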
# [8] = molecular target: NADPH oxidase 2 (Homo sapiens) (UniProt P04839); test: compounds shifting NOX2 Amplex Red fluorescence – cell-based, HEK293-NOX2, PMA-stimulated, NOX inhibitor project, primary screen (AID 1159); settings: 45 min, higher = more signal, called active from +8 up or from −8 down; note: test concentration not given here
# NADPH oxidase 2 (Homo sapiens), sequence (P04839 whole entry, looked up): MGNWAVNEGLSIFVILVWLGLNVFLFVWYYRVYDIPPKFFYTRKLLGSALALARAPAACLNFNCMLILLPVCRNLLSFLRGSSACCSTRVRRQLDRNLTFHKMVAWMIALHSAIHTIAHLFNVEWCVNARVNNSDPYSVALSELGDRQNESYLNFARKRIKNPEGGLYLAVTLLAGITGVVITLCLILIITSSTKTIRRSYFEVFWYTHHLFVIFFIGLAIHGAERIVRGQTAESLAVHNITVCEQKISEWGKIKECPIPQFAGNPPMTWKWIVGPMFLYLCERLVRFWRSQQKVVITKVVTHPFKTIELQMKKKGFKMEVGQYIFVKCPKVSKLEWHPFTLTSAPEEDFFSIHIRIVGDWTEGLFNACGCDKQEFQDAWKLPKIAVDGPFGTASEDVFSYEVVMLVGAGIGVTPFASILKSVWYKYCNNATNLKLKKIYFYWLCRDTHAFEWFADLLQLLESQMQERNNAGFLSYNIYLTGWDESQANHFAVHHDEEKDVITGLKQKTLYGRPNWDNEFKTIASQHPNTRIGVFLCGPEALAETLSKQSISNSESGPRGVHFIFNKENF
# [9] = molecular target: NADPH oxidase 4 (Homo sapiens) (UniProt Q9NPH5); test: compounds shifting NOX4 Amplex Red fluorescence – cell-based, HEK293-NOX4, tetracycline-induced, NOX inhibitor project, primary screen (AID 1160); settings: HEK293-NOX4, Amplex Red H2O2 fluorescence, 45 min; higher = more signal, called active from +8 up or from −8 down
# NADPH oxidase 4 (Homo sapiens), sequence (Q9NPH5 whole entry, looked up): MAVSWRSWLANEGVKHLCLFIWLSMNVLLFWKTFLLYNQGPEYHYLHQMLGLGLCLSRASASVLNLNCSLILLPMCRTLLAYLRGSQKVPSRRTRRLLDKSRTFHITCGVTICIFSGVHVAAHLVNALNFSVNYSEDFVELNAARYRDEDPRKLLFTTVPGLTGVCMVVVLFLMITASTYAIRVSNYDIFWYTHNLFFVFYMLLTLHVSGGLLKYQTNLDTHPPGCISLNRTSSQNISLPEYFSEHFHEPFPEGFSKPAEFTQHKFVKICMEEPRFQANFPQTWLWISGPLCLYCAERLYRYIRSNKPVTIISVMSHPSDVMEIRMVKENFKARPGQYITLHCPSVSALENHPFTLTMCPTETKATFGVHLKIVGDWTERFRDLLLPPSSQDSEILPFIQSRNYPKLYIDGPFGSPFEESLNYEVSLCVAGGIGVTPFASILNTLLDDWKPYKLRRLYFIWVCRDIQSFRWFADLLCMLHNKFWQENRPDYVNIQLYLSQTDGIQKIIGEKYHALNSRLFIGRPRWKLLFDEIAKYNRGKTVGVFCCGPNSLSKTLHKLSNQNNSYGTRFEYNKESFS
# [10] = molecular target: NADPH oxidase 5 (Homo sapiens) (UniProt Q96PH1); test: compounds shifting NOX5 Amplex Red fluorescence – cell-based, HEK293-NOX5, NOX inhibitor project, primary screen (AID 1161); settings: HEK293-NOX5, ionomycin, 45 min, higher = more signal
# NADPH oxidase 5 (Homo sapiens), sequence (Q96PH1 whole entry, looked up): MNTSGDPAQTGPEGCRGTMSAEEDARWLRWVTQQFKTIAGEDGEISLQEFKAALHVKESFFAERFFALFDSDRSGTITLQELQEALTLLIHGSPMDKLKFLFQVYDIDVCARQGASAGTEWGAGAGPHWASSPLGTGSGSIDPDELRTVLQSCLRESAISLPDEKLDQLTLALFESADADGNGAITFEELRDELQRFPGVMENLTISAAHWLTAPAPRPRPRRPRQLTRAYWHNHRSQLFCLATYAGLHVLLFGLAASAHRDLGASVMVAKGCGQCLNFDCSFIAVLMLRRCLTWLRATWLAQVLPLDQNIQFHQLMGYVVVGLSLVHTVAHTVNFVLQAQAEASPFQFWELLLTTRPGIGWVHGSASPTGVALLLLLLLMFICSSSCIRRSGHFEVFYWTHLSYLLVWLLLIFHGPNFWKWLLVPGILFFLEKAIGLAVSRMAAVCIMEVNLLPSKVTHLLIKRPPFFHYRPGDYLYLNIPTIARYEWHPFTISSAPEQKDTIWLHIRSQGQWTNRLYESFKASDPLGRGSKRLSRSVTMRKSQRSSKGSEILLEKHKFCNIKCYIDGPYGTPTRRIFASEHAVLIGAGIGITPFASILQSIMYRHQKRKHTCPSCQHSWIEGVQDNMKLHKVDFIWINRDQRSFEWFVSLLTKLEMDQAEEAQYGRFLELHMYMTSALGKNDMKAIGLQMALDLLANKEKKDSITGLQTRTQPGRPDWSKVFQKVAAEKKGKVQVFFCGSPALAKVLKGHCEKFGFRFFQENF
# [11] = compound effects on lung adenocarcinoma cell viability – A549, calcein-AM fluorescence, 48 h, basal, profiling panel (AID 1162); settings: higher = more signal; note: test concentration not given here
# [12] = compound effects on differentiated 3T3-L1 adipocyte viability – cell-based, 3T3-L1 adipocytes, calcein-AM fluorescence, 48 h, basal, profiling panel (AID 1163); settings: 3T3-L1 adipocytes viability, higher = more signal; note: test concentration not given here
# [13] = compound effects on hepatocellular carcinoma cell viability – HepG2, calcein-AM fluorescence, 48 h, basal, profiling panel (AID 1164); settings: higher = more signal; note: test concentration not given here
# [14] = compound effects on multiple myeloma cell viability – MM1S, calcein-AM fluorescence, 48 h, basal, profiling panel (AID 1165); settings: higher = more signal;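 note: viability of MM1S multiple myeloma cells under basal unstimulated conditions; test concentration not given here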
# [15] = calcein-AM signal in unstimulated myeloma cells – cell-based, calcein-AM fluorescence, 48 h, PK04 Diversity Set, profiling panel (AID 1166); settings: RPMI8226 myeloma viability, higher = more signal;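 note: cells grown under basal conditions without added stimulus; test concentration not given here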
# [16] = JC-1 mitochondrial signal, unstimulated HepG2 cells – cell-based, JC-1 fluorescence, 24 h, 100 nL compound, profiling panel (AID 1167); settings: HepG2 mitochondrial potential, higher = more signal; note: test concentration not given here
# [17] = JC-1 mitochondrial signal, unstimulated adipocytes – cell-based, JC-1 fluorescence, 3T3-L1 adipocytes, 24 h, 100 nL compound, profiling panel (AID 1168); settings: JC-1 mitochondrial fluorescence, higher = more signal, called active from +8 up or from −8 down; note: test concentration not given here
# [18] = JC-1 mitochondrial signal, unstimulated myeloma cells – cell-based, JC-1 fluorescence, RPMI8226, 24 h, 100 nL compound, profiling panel (AID 1169); settings: JC-1 mitochondrial potential fluorescence, higher = more signal; note: test concentration not given here
# [19] = JC-1 mitochondrial signal, unstimulated MM1S myeloma – cell-based, JC-1 fluorescence, 24 h, 100 nL compound, profiling panel (AID 1170); settings: MM1S mitochondrial potential, higher = more signal; note: test concentration not given here
# [20] = resazurin metabolic signal in A549 cells – cell-based, resazurin fluorescence, 24 h, PK04 Diversity Set, profiling panel (AID 1171); settings: A549 viability, higher = more signal, called active from +8 up or from −8 down; note: test concentration not given here
SMILES,z-score [1],composite z-score [2],z-score [3],z-score [4],z-score [5],z-score [6],z-score [7],z-score [8],z-score [9],z-score [10],z-score [11],z-score [12],z-score [13],z-score [14],z-score [15],z-score [16],z-score [17],z-score [18],z-score [19],z-score [20]
CO[C@H]1O[C@H](CO)[C@@H](OC(=O)Nc2ccccc2)[C@H](OC(=O)Nc2ccc3c(c2)OCO3)[C@@H]1OC(=O)Nc1ccc2c(c1)OCO2,1.44 (inactive),0.273,9.35 (active),-0.145 (inactive),1.78 (inactive),-2 (inactive),1.27,0.679 (inactive),0.0792 (inactive),-0.922,0.307,0.85,0.17,-1.51,-0.735,-0.493,2.84 (inactive),0.105,0.327,-0.429 (inactive)
CO[C@H]1COC(=O)[C@H](C)COC(=O)[C@H](Cc2ccccc2)NC(=O)CC=C[C@H]1C,0.261 (inactive),0.351,0.341 (inactive),-1.39 (inactive),0.743 (inactive),-1.83 (inactive),0.376,-0.823 (inactive),0.901 (inactive),-0.0208,0.219,-0.0092,0.284,-0.0516,1.14,0.744,0.854 (inactive),0.433,0.213,-0.36 (inactive)
COc1ccc([C@H]2C[C@H]3C(Br)=C[C@]2(OC)C(=O)[C@]32CO2)cc1,-0.882 (inactive),-0.0536,0.262 (inactive),0.0516 (inactive),-0.29 (inactive),-0.21 (inactive),-0.242,0.0866 (inactive),0.295 (inactive),-0.292,-0.909,-0.105,-1.19,-2.1,-0.393,-2.15,-0.414 (inactive),-1.07,-0.717,0.596 (inactive)
O=C1C2C=CC(C(O)c3ccccc3)N(n3cnnc3)C2C(=O)N1Cc1ccccc1 (stereo not given),-0.678 (inactive),0.3,1.23 (inactive),-0.137 (inactive),-0.138 (inactive),-1.55 (inactive),0.591,0.569 (inactive),-0.323 (inactive),-0.324,0.668,-0.0533,0.765,0.2,-1.68,0.323,0.129 (inactive),-0.605,0.474,-1.05 (inactive)
C=C(C(=O)CC[C@H](OC(=O)c1ccccc1-c1ccccc1C(=O)O)c1ccc(CO)o1)C(C)C,-0.748 (inactive),0.0026,2.22 (inactive),0.36 (inactive),1.19 (inactive),0.233 (inactive),0.124,-0.162 (inactive),-0.621 (inactive),-0.867,-0.473,-0.284,-0.396,-0.263,0.0025,-0.906,-0.244 (inactive),0.374,0.668,0.529 (inactive)
